Reference: PubChem BioAssay AID1822 (The Scripps Research Institute Molecular Screening Center, 2009)
Hit rate of the full screen: of about 290,000 compounds, about 3,500 (1.2%) were called active.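 How the source made its calls: active means inhibition above the campaign mean inhibition over all tested compounds plus 3 SD (cut at about 28% in these data); inactive means the rest.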 The sample as a whole holds a higher share of actives than the screen did.

Tested on: M18 aspartyl aminopeptidase (Plasmodium falciparum 3D7)
Experiment: inhibition of P. falciparum M18 aminopeptidase – biochemical, QFRET, recombinant enzyme, primary screen (AID 1822);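 further: 0% = plate median of test compound wells and 100% = 2 mM ZnCl2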
Conditions: recombinant PfM18AAP, H-Glu-NHMec fluorogenic cleavage; at 7.35 µM; stronger effect = higher value

inhibition, inactive:
COc1cccc(NC(=S)NCCCN2CCOCC2)c1 -6.09%
COC(=O)c1ccc(OC(=O)c2cnccn2)cc1 5.19%
Cc1ccc(C(=O)N/C(=C\c2ccco2)C(=O)N2CCSCC2)cc1C -11%
CCC(C)[C@H](NC(=O)N1CCn2c1nc1ccccc12)C(=O)NCc1ccc(OC)cc1 (some centres undefined) 9.53%
O=C(CN1C(=O)COc2ccc(Cl)cc21)Nc1ccc(N2CCOCC2)cc1 -12.7%
O=C(CCc1ccccc1)Nc1ncc([N+](=O)[O-])s1 4.6%
O=C(Nc1sc2c(c1C(=O)O)CCC2)c1ccccc1F -1.52%
O=C(CSc1nc2ccc([N+](=O)[O-])cc2[nH]1)c1ccc(Cl)cc1 3.49%
Cc1occc1C(=O)N/N=C/c1ccc(-c2cccc([N+](=O)[O-])c2)o1 9.99%
CCOc1ccccc1-c1cc(C(=O)N/N=C(\C)c2cccnc2)c2ccccc2n1 1.07%
COc1ccc(C(=O)NC(C)Cn2nc(C)cc2C)cc1OC1CCN(C(C)=O)CC1 (centres undefined) 2.44%
Cc1ccc(S(=O)(=O)CC(=O)NC(C)c2ccccc2)cc1 (centres undefined) -6.39%
O=C(CSc1nccc(=O)[nH]1)Nc1ccc(N2CCOCC2)c(Cl)c1 2.24%
O=[N+]([O-])c1ccc(N2CCSCC2)cc1O 7.26%
CCOC(=O)C1CCN(c2c(Nc3cc(C)cc(C)c3)c(=O)c2=O)CC1 -6.21%
O=c1[nH]c2c(c(=O)n1Cc1ccccc1)CCC2 -7.19%
CCS(=O)(=O)Nc1ccc(C(=O)NCCSc2ccccc2)cc1 -4.1%
COc1cc(NC(=O)C2=CC(c3ccco3)=NS(=O)(=O)N2C)cc(OC)c1OC 3.32%
CCOc1ccc(N/C=C/C(=O)c2ccccc2)cc1 0.48%
C[C@H](NC(=O)c1nc[nH]c1C(=O)NCC(=O)OC(C)(C)C)c1ccccc1 1.03%
COc1ccc(/C=C(\C#N)C(=O)ONC2=NCCCCC2)cc1 3.59%
O=c1c2cc([N+](=O)[O-])ccc2nc2n1CCC2 3.84%
O=C(NNc1c2ccccc2nc2ccccc12)c1cc2ccccc2cc1O 1.24%
COc1ccc(CCN(C)C(=O)C23CC4CC(CC(Cl)(C4)C2)C3)cc1OC -8.52%
NC(=O)C1CCCN(CC(=O)N2CCN(c3ccccc3)CC2)C1 (centres undefined) 0.08%
CC(=O)c1ccc(-c2ccc(Cn3c(C)nc4cc(N)c(C)nc43)cc2)cc1 -5.95%
CCn1c(CSCc2c(Cl)cccc2Cl)n[nH]c1=S 14.7%
Cc1ccc(N(C(=O)CNC(=O)c2ccco2)C(C(=O)NC2CCCC2)c2ccncc2)cc1 (centres undefined) 0.63%
O=C(Nc1nnc(C2COc3ccccc3O2)o1)c1ccc(F)cc1 (centres undefined) 5.07%
CC(=O)Nc1cccc(C(=O)OCN2C(=O)c3ccccc3C2=O)c1 1.1%
COC(=O)c1c(NC(=O)CCN2CCOCC2)sc2c1CCCC2 -1.78%
CCCN1Cc2cccc(C(=O)Nc3ccc(S(=O)(=O)N4CCCCCC4)cc3)c2C1=O 3.06%
O=C(Nc1cccc(O)c1)c1ccc(C(=O)c2ccccc2)o1 -0.92%
CCOC(=O)[C@H]1[C@H]2COc3cc(OC)ccc3[C@@H]2N2C(=O)N(c3ccc(Br)cc3)C(=O)[C@@]12C 8.12%
C=CCn1c(SCc2ccccc2)nc2c1c(=O)[nH]c(=O)n2C -4.12%
NS(=O)(=O)c1ccc(CCNC(=O)c2nc(CS(=O)(=O)c3ccc(Cl)cc3)no2)cc1 -4.83%
CC(C)Cn1c(N2CCN(C(=O)/C=C/c3ccccc3)CC2)nc2ccccc21 2%
COc1ccc(Cl)cc1NC(=O)CN1CCN(C(=O)N2CCOCC2)CC1 -7.2%
CCCN1C2CCCC1CC(NC(=O)c1cccc(OC)c1)C2 (centres undefined) -5.08%
O=C(CN1C(=O)c2cccnc2Oc2ccc(Cl)cc21)Nc1ccc(F)cc1 -4.17%
O=C(NNC(=O)C1CCCC1)c1ccc(F)cc1 3.26%
Clc1ccc(Cc2nn3c(-c4ccncc4)nnc3s2)cc1 8.22%
O=C(CN1CCOCC1)Nc1cc(Cl)ccc1Cl 1.38%
CCc1ccc(Nc2nnc(SCC(=O)c3ccc4c(c3)NC(=O)CO4)s2)cc1 3.56%
Cc1cc(=O)[nH]c(SCC(N)=O)c1C#N 6.8%
Cc1cccc(C(=O)Nc2ccc(C(=O)N/N=C/c3cccc(C)n3)cc2)c1 -3.2%
CCC(C)NC(=O)C1c2ccccc2Oc2ccccc21 (centres undefined) -7.47%
CSc1ccc(CCNC(=O)CS(=O)(=O)Cc2nc(-c3ccccc3F)oc2C)cc1 -0.36%
Cc1cc(C)n2nc(CNS(=O)(=O)c3c(F)c(F)c(F)c(F)c3F)nc2n1 2.95%
Brc1ccccc1/C=N/Nc1nc2ccccc2o1 -0.38%
CN(C(=O)CC1C(=O)NCCN1Cc1ccc2ccccc2c1)C1CCOCC1 (centres undefined) 9.14%
N#Cc1c(-c2ccccc2)nc(SCc2cccc(C(F)(F)F)c2)[nH]c1=O 0.63%
Cc1ccccc1CN1CCC(C(=O)Nc2ccc(Oc3cccnc3)cc2)CC1 0.98%
O=C(Cn1nc([N+](=O)[O-])nc1Br)NC1CCCCC1 0.92%
CCC(CC)c1nnc(NC(=O)/C=C/c2ccco2)s1 2.71%
Oc1ccc(-n2nnnc2SCc2c(F)cccc2Cl)cc1 9.59%
O=C(CCC1CCN(C(=O)c2cccc(Cl)c2F)CC1)Nc1ccccc1 4.45%
O=C(CN1CCN(c2ccc(F)cc2)CC1)Nc1ccccc1 -7.36%
O=C(Nc1ccccc1)Nc1nnc(COc2ccccc2F)s1 -2.7%
O=S(=O)(c1ccc(Br)cc1)c1nc(-c2ccccc2)oc1N1CCOCC1 -11.7%
CCOC(=O)c1cccc(NC(=O)CN2C(=O)C3CC=CCC3C2=O)c1 (centres undefined) 0.39%
Cc1cc(C)c2nc(N(CCN(C)C)C(=O)/C=C/c3cccs3)sc2c1 0.71%
Cc1c(C)n(Cc2ccc(Cl)cc2)c2ccc(C(=O)NCCCN3CCOCC3)cc12 -3.58%
COc1ccc2c(CC(=O)N3CCc4cc(OC)c(OC)cc4C3)coc2c1 3.64%
COc1cccc(CC(=O)Nc2nc(-c3ccc(OC)c(OC)c3)cs2)c1 -8.12%
COc1ccc(N2CCN(c3ccc([N+](=O)[O-])cc3Cl)CC2)cc1 -8.52%
COc1cc(C(=S)N2CCOCC2)cc(OC)c1OC(=O)c1cc([N+](=O)[O-])cc([N+](=O)[O-])c1 8.8%
CN1CCN(S(=O)(=O)c2ccc(NC(=S)NC(=O)C3CC3)cc2)CC1 3.06%
O=C(Nc1ncc([N+](=O)[O-])s1)C1COc2ccccc2O1 (centres undefined) 12%
COc1ccc(C)cc1Nc1nc(-c2c(C)[nH]c3ccccc23)cs1 -5.8%
CCN1CCN(C(=O)C2CCN(S(=O)(=O)c3cc(Cl)ccc3Cl)CC2)CC1 -5.08%
CN(C(=O)CC1C(=O)NCCN1Cc1ccc(F)cc1Cl)C1CCCCC1 (centres undefined) -5.56%
O=C(CSc1ccc(/C=N/NC(=O)c2cccc(F)c2)o1)Nc1ccccc1 6.13%
O=C(NC1CCCC1)C(c1ccc(Cl)cc1)N(C(=O)c1csnn1)C1CC1 (centres undefined) -2%
CCOC(=O)C1(CCOc2ccccc2)CCN(Cc2ccc(C#CCCO)cc2)CC1 3.95%
COc1ccc(C(=O)O/N=C(\N)c2ccccn2)cc1[N+](=O)[O-] -11.1%
CCc1ccc(-c2cc3c(=O)n(CC(=O)NCCCN4CCN(Cc5ccccc5)CC4)nc(C)n3n2)cc1 -0.45%

inhibition, active:
N#Cc1ccc(C(c2ccc(C#N)cc2)n2cncn2)cc1 51.3%
N#CCC(=O)N/N=C/c1ccc(SCC(=O)Nc2ccccc2)o1 34.6%
Cc1cccc(NC(=O)c2sc3nc(N4CCOCC4)c4c(c3c2N)CCCC4)c1 41%
O=[N+]([O-])c1ccc(N2CCN(c3ccc(O)cc3)CC2)c(Cl)c1 36%
CC1(C)CC(=O)C/C(=N\NC(=O)c2cccs2)C1 38.3%
CSc1n[nH]c(=S)n1N 32.7%
COc1ccc(OCC(=O)Nc2nnc(-c3ccco3)s2)cc1 29.5%
Cc1cc2nc3c(=O)n(Cc4ccccc4)c(=O)[nH]c3nc2cc1N 33.3%
O=C(Nn1cnnc1)c1ccc([N+](=O)[O-])cc1 30.2%
C/C(=C\C(=O)c1ccccc1)Nc1cccc(O)c1 31%
Oc1c(C(c2ccco2)N2CCC3(CC2)OCCO3)sc2ncnn12 (centres undefined) 35.8%
Cn1sc(=O)c2cc(S(=O)(=O)NC3CC3)ccc21 43%
O=C(Nc1cc(N2CCOCC2)ncn1)NC1(C(F)(F)F)Oc2ccc(Cl)cc2O1 (centres undefined) 89.4%
ONC(=Nc1ccccc1)c1ccccc1Cl 40.1%
CN(C)c1ccc(N/C=C/C(=O)C(F)(F)F)cc1 29.1%
COc1ccccc1-c1nnc(SCC(=O)Nc2cc(C)on2)o1 39.2%
CCOc1cccc(/C=N/N2C(=O)CSC2=S)c1O 38.7%
